These results are taken from PubChem BioAssay.

Active and inactive are the calls of the source.

Assay [1] deals with Human papillomavirus type 1a protein E7 (residues 44-93). The experiment in a line: HPV1a E7 fragment binders on microarrays, primary screen, biochemical, small-molecule microarray, residues 44-93, 635 nm fluorescence (AID 1108).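 Further: E7 fragment applied at 1 µg/mL in TBST for 1 h at 4 C; score combines spot fluorescence with its signal to noise ratio.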 Particulars: small-molecule microarray binding, fluorescence 635 nm; higher = more signal.
The nature of assay [2]: modulators of HCV replicon luciferase signal, primary screen, HCV replication inhibitor project, Huh7 cells, luciferase reporter (AID 1109).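 Further: huh7 hepatoma cells harbouring a luciferase neomycin HCV replicon reporter; luciferase luminescence as measure of HCV replicon replication; test concentration not given here.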 The note with it: 48 h, higher = more signal. In general terms: Replicon systems follow genome replication, usually without infectious particles.
Assay [3] has as its target Left-right determination factor 2 (Homo sapiens) (UniProt O00292). The experiment in a line: LEFTY2 binders on small-molecule microarrays, primary screen, biochemical, small-molecule microarray, 635 nm fluorescence scan (AID 1110). Particulars: LEFTY2 binding, higher = more signal.
In assay [4] the target is Calmodulin-1 (Homo sapiens) (UniProt P0DP23). The experiment in a line: CALM1 binders on microarrays, EGTA buffer, profiling panel, biochemical, small-molecule microarray, Cy5-labelled CALM1 (AID 1111).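 Further: labelled calmodulin applied in Tris saline Tween buffer holding calcium plus EGTA and DTT.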 The note with it: Cy5-CALM1 binding fluorescence, higher = more signal.
The target is the same in assay [5]. The assay is described as follows: calcium-bound CALM1 binders on microarrays, profiling panel, artefact control for SMM control-protein annotation, biochemical, small-molecule microarray, Cy5-labelled CALM1, plus calcium (AID 1112).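 Further: score merges spot fluorescence with signal to noise from triplicate slides.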 Particulars: Cy5-CALM1 binding fluorescence, higher = more signal.
The nature of assay [6]: small-molecule microarray binders of probe aWnt5a, primary screen, biochemical, biotinylated probe, 635/667 nm fluorescence (AID 1113).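 Further: score merges 667 nm fluorescence intensity with signal-to-noise per printed feature.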 The note with it: higher = more signal.
The nature of assay [7]: small-molecule microarray binders of probe aShh, primary screen, biochemical, biotinylated probe, 635/667 nm fluorescence (AID 1114).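 Further: probe is biotin-labelled aShh protein from a stem cell growth factor screen; measures binding of labelled protein to compounds printed on the slide; score merges feature fluorescence at 667 nm with signal-to-noise.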 The note with it: higher = more signal.
Assay [8] in a line: small-molecule microarray binders of probe aNog, primary screen, biochemical, biotinylated probe, 635/667 nm fluorescence (AID 1115).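 Further: probe is biotinylated aNog protein used at 0.15 µg/mL for 1 h at 4 C; z-score combines 667 nm fluorescence of each spot with its signal to noise.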 Particulars: higher = more signal.
The target of assay [9] is Torsin-1A-interacting protein 1 (Homo sapiens) (UniProt Q5JTV8). The experiment in a line: LAP1 binders from COS7 cell lysate, primary screen, small-molecule microarray, 635/667 nm fluorescence (AID 1116). Particulars: COS7-hLAP1 lysate binding, 635 nm fluorescence, higher = more signal.
Assay [10] has as its target Alpha-bungarotoxin (Bungarus multicinctus) (UniProt P60615). The experiment in a line: alpha-bungarotoxin binders on microarray, profiling panel, artefact control for SMM control protein annotation, biochemical, small-molecule microarray, Alexa647 label, 635/667 nm fluorescence (AID 1117). The note with it: alpha-BTX-A647 binding fluorescence, higher = more signal.
The target of the next assay is Albumin (Bos taurus) (UniProt P02769). The assay is described as follows: bovine serum albumin binders on microarray, profiling panel, artefact control for SMM control protein annotation, biochemical, small-molecule microarray, Alexa647 label, 635/667 nm fluorescence (AID 1118).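 Further: score merges 667 nm emission intensity and signal-to-noise per printed compound spot.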 The note with it: BSA-A647 binding, fluorescence 635 nm, higher = more signal.
Assay [11] is described as follows: small-molecule microarray binders of probe aXIP, primary screen, biochemical, NeuroSMM set, 635/667 nm fluorescence (AID 1119).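 Further: probe is the protein aXip251-270 applied at 1 µg/mL to compound-printed slides; binding of probe to printed compounds measured as 667 nm fluorescence plus signal to noise.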 The note with it: higher = more signal, called active from +8 up or from −8 down.
Assay [12] in a line: small-molecule binders of probe aNOTCH3, primary screen, biochemical, small-molecule microarray, 635/667 nm fluorescence (AID 1120).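 Further: probe is a biotin-tagged antibody raised against NOTCH3 rather than NOTCH3 protein; score merges spot fluorescence near 667 nm with spot signal to noise.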 The note with it: higher = more signal.
The nature of assay [13]: small-molecule binders of probe aNOTCH2, primary screen, biochemical, small-molecule microarray, 635/667 nm fluorescence (AID 1121).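 Further: score merges feature fluorescence read at 667 nm with its signal to noise.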 The note with it: higher = more signal.
The target of assay [14] is Carbonic anhydrase 2 (Homo sapiens) (UniProt P00918). The experiment in a line: CAII small-molecule binders, profiling panel, biochemical, small-molecule microarray, Alexa647-labelled CAII (AID 1122). Particulars: CAII-A647 binding fluorescence, higher = more signal.
The nature of assay [15]: COS7 lysate on small-molecule microarray, probe aHis, 635 nm (AID 1123).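 Further: z-score combines 667nm fluorescence intensity with signal-to-noise per printed compound spot.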 Particulars: COS7 cell lysate, fluorescence, higher = more signal.
The nature of assay [16]: compound binding in COS7 lysate, probe aLAP1, primary screen, cell lysate, small-molecule microarray (AID 1124).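 Further: lysate comes from COS7 cells expressing LAP1 and is applied at 0.3 µg/mL; score merges spot fluorescence near 667 nm with signal-to-noise over triplicate slides.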 Particulars: probe aLAP1, fluorescence, higher = more signal.
A further assay has as its system Sam68 (KHDRBS1). The experiment in a line: Sam68 small-molecule binders, primary screen, biochemical, small-molecule microarray, 635 nm fluorescence (AID 1125).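 Further: score merges 667 nm channel intensity with signal to noise over triplicate slides.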 Particulars: small-molecule microarray binding, higher = more signal.
The subject of assay [17] is Chordin-like protein 2 (CHRDL2). The assay is described as follows: CHRDL2 small-molecule binders, primary screen, biochemical, small-molecule microarray, 635 nm fluorescence (AID 1126).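 Further: printed compound slides probed with Chrdl2 protein at 4 µg/mL for 1 h at 4 C; score merges 667 nm emission intensity with signal to noise over three replicate slides.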 The note with it: small-molecule microarray binding, fluorescence 635 nm; higher = more signal.
Assay [18] has as its target Concanavalin-A (Canavalia ensiformis) (UniProt P02866). The assay is described as follows: ConA small-molecule binders, primary screen, artefact control for SMM control protein annotation, biochemical, small-molecule microarray, Alexa647 label, 635 nm (AID 1127).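 Further: z combines 667 nm emission intensity with signal-to-noise across three replicate slides.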 Particulars: ConA-A647 binding fluorescence, higher = more signal.

Chain of Torsin-1A-interacting protein 1 (Homo sapiens) (Q5JTV8 whole entry, looked up): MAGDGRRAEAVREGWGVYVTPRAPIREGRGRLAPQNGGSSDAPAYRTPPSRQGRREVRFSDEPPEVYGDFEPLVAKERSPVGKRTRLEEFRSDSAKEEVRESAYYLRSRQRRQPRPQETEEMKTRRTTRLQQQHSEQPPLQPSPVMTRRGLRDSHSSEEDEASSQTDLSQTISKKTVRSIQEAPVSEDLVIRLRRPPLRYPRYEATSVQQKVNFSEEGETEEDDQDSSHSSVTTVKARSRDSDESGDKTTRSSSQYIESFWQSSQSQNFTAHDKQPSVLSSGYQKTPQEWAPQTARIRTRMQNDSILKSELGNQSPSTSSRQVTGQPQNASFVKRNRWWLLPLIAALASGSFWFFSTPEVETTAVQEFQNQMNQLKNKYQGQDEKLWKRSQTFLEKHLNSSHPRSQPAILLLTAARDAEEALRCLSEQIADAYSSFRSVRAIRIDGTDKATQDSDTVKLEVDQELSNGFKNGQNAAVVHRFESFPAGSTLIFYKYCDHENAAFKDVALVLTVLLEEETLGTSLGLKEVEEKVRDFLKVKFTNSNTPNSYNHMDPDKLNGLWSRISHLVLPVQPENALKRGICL
Chain of Concanavalin-A (Canavalia ensiformis) (P02866 whole entry, looked up): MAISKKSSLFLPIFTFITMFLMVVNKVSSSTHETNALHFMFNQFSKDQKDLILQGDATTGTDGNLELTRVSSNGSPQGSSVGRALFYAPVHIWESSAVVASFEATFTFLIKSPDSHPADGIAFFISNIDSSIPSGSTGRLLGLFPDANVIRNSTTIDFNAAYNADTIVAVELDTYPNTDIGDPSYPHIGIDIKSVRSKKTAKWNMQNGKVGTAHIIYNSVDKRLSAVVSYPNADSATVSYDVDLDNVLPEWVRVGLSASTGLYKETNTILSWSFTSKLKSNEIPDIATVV
Chain of Left-right determination factor 2 (Homo sapiens) (O00292 whole entry, looked up): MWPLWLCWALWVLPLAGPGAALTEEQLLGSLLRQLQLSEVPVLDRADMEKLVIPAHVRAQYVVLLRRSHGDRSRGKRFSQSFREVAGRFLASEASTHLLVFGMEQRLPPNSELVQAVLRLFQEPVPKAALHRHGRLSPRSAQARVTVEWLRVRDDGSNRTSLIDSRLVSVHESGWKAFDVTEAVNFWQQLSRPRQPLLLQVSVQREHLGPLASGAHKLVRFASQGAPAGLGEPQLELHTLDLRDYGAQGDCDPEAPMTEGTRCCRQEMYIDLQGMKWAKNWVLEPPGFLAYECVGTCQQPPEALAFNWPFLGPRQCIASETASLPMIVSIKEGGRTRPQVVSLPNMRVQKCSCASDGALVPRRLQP
Chain of Alpha-bungarotoxin (Bungarus multicinctus) (P60615 whole entry, looked up): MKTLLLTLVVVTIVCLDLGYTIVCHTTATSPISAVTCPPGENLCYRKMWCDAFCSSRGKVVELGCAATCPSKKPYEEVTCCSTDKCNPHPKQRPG
Chain of Albumin (Bos taurus) (P02769 whole entry, looked up): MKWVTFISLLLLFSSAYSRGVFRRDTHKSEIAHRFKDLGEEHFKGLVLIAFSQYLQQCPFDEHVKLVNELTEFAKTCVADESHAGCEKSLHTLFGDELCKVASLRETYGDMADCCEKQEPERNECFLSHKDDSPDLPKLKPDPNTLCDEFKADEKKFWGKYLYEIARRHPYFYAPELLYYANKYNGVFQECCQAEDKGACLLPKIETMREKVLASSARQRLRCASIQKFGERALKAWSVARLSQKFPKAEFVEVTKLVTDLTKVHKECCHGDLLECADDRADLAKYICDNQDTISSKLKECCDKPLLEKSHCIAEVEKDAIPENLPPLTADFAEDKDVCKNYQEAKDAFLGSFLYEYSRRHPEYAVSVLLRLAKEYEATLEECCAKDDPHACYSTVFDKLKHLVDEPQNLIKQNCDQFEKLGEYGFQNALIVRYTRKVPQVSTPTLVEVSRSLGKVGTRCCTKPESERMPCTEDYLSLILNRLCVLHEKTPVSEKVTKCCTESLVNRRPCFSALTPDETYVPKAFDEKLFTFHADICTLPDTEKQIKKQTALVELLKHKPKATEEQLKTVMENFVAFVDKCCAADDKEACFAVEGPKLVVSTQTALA

For `C=CC[C@@]1(C(=O)NCc2ccccc2)N=C(c2ccc(OCCCO)cc2)O[C@@H]1c1ccccc1CN=[N+]=[N-]`, the composite z-score in assay [1] is 1.41; in assay [3], -0.511; in assay [4], 1.13; in assay [5], 0.429; in assay [6] it was 0.0676; in assay [7], 0.448. Moreover, the composite z-score in assay [8] was determined as 0.622; in assay [9], 1.1; in assay [10], 1.28; with Albumin (Bos taurus), 0.889; in [12], 0.525; in [13], 0.117. Also, the composite z-score in [14] is 0.721; in assay [15], 2.95; in [16], 0.88; in the assay on Sam68 (KHDRBS1), 1.26; in assay [17], -0.58; in assay [18] it was 1.03. Besides, the z-score in [2] is -2.31. Moreover, the composite Z-score in assay [11] was 1.01 (inactive).
Turning to `O=C1[C@H]2C=C(Br)[C@H](C[C@@H]2OCCOCCO)[C@@]12CO2`, the composite z-score in [1] was 0.0617; in [3], 0.348; in [4] it was -0.2; in [5], -0.341; in [6], -0.0944; in [7], -0.0769. The composite z-score in [8] was -0.303; in [9], 0.0452; in assay [10], 0.554; with Albumin (Bos taurus) it was -0.335; in [12], -0.105; in [13] it was -0.0418. For the same molecule, the composite z-score in assay [14] is -0.122; in [15] it was -0.146; in assay [16], 0.669; with Sam68 (KHDRBS1) it was 0.421; in assay [17], 0.169; in assay [18], 0.393. The same molecule came in with a z-score in [2] of -1.85. Besides, the composite Z-score in assay [11] was -0.0482 (inactive).
With `CC(C)OC(=O)C1=CCC(c2cccc(Cl)c2)O1` (stereo not given), the composite z-score was 1.07 in assay [1]; -1.44 in assay [3]; 0.222 in assay [4]; 0.45 in [5]; 0.0654 in assay [6]; 0.16 in assay [7]. The composite z-score in [8] was -0.347; in assay [9] it was 0.0025; in [10] it was 0.274; in the assay with Albumin (Bos taurus), 0.569; in assay [12] it was -0.36; in assay [13] it was -0.169. Also, the composite z-score in assay [14] is 0.848; in assay [15] it was 2.72; in assay [16], -0.157; in the assay on Sam68 (KHDRBS1) it was 0.649; in assay [17], -1.72; in assay [18], 0.417. Moreover, the z-score in assay [2] was -2.34. Also, the composite Z-score in [11] was 0.403 (inactive).
As for `C=CC[C@]1(C(=O)O)N=C(c2ccc(OCCCO)cc2)O[C@H]1c1ccccc1CN=[N+]=[N-]`, the composite z-score in assay [1] is -0.907; in assay [3], -0.46; in assay [4] it was 0.371; in assay [5], 0.939; in assay [6] it was -0.0977; in [7] it was -0.0209. In addition, the composite z-score in [8] is -0.0554; in [9], 0.371; in assay [10], -0.445; with Albumin (Bos taurus) it was 0.659; in [12], -0.0447; in assay [13], -0.157. For the same molecule, the composite z-score in [14] was 0.876; in [15], 1.23; in [16] it was -0.201; with Sam68 (KHDRBS1), -0.103; in assay [17], 0.0037; in assay [18] it was 0.0681. Also, in assay [2], the z-score is -0.439. The composite Z-score in assay [11] was 0.168 (inactive).
As for `COc1ccc([Si](C)(C)[C@H]2[C@H](CC(=O)N3CCC[C@H]3CO)O[C@@]3(C(=O)N(Cc4cccc(N5CCC5=O)c4)c4ccccc43)[C@@H]2C)cc1`, the composite z-score in assay [1] was 1.41; in assay [3] it was 0.992; in assay [4], -0.105; in assay [5], -0.363; in [6] it was -0.0203; in assay [7], 0.265. Also, the composite z-score in assay [8] is 0.572; in assay [9], 0.901; in assay [10], 0.872; with Albumin (Bos taurus) it was -0.654; in assay [12] it was 0.229; in assay [13], -0.0392. In addition, the composite z-score in assay [14] was 0.395; in assay [15], 0.789; in assay [16] it was -0.0115; in the assay on Sam68 (KHDRBS1) it was 1.31; in assay [17], 0.95; in assay [18], 0.759. Further, the z-score in assay [2] was -2.36. The composite Z-score in [11] is -0.804 (inactive).
